In all, about 260,000 compounds went through this assay and about 1,500 (0.58%) were called active. Another 5% or so got no clear call; they are omitted. The list is a sample of the results. Entries with a potency or affinity are not part of this list. A number with no mark means an inactive call.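 How the source made its calls: active means inhibition above a set limit at one or more doses, reproduced on every date tested; inconclusive means results disagree between test dates, or hit never tested in dose response; inactive means the rest.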
What follows are compounds tested against Virion infectivity factor (Human immunodeficiency virus type 1 group M subtype B (isolate BH10)) + Virion infectivity factor (Human immunodeficiency virus type 1 group M subtype B (isolate BRU/LAI)) + Virion infectivity factor (Human immunodeficiency virus type 1 group M subtype B (isolate PCV12)) + Virion infectivity factor (Human immunodeficiency virus type 1 group M subtype B (isolate HXB2)) + DNA dC->dU-editing enzyme APOBEC-3G (Homo sapiens) (UniProt P69720+P69721+P69722+P69723+Q9HC16) (assay: inhibitors of Vif binding to APOBEC3G peptide, primary screen, biochemical, TR-FRET, GST-Vif 1-94, biotin-A3G peptide, dose response retest (AID 1117319;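 further: Vif residues 1-94 fused to GST binding biotinylated APOBEC3G peptide 110-148; 0% = full assay without inhibitor and 100% = GST in place of GST-Vif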)). Conditions: hits give high values.
With `Cc1onc(-c2c(Cl)cccc2Cl)c1NC(=O)NNc1c(Cl)cncc1Cl` the inhibition was -3.28%.
Compound `CCOC=C1SC(=S)N(c2ccccc2OC)C1=O` has an inhibition of -1.46%.
`COc1ccccc1NC(=S)N1CCCCCC1` gave an inhibition of -0.41%.
For `CCc1ccc(CCC(=O)Nc2ccc(S(N)(=O)=O)cc2)o1`, the inhibition was 68.2%.
`CC(=O)Nc1ccc(NC(=O)CCc2ccc(C)o2)cc1` was tested, and the inhibition was 3.07%.
For `O=C(COC(=O)COc1cccc(Br)c1)NCc1ccc2c(c1)OCO2`, the inhibition was -4.12%.
In the case of `CCOc1ncccc1C(=O)OCC(=O)c1c(N)n(C)c(=O)n(C)c1=O`, the inhibition is reported as -0.62%.
In the case of `CCN(CC(=O)Nc1c(F)cccc1F)C(=O)c1c(-c2ccccc2Cl)noc1C`, the inhibition is reported as 10.1%.
In the case of `C=CCn1c(COc2ccc(Cl)cc2)nnc1SCc1ccc(C#N)cc1`, the inhibition is reported as -5.86%.
With `CCc1c(C)[nH]c2ccccc2c1=O` the inhibition was 22.4%.
In the case of `Cc1[nH]c2ccccc2c1-c1nc2ccccc2[nH]1`, the inhibition is reported as 24.1%.
In the case of `CCOc1ccc(CCNC(=O)CS(=O)Cc2nc(-c3ccc(C)cc3)oc2C)cc1` (stereo not drawn), the inhibition is reported as 5.23%.
`COc1ccc(N2CCN(Cc3cc(=O)oc4cc(C)c(Cl)c(C)c34)CC2)cc1` gave an inhibition of 4.75%.
For `O=C(NCCN1CCN(c2ccccc2)CC1)C1CCN(S(=O)(=O)c2cccc3nsnc23)CC1`, the inhibition was -4.91%.
In the case of `O=C(NCCc1ccccc1)C1CCN(S(=O)(=O)c2cccc3nonc23)CC1`, the inhibition is reported as -0.8%.
With `Cc1cc(=O)[nH]c(SCCCOc2ccccc2Cl)n1` the inhibition was -1.03%.
With `CCSc1n[nH]c2nc3c(c(=O)n12)C1(CCCCC1)Cc1ccccc1-3` the inhibition was -15.1%.
With `CCN(CC)C(=O)CSc1nnc(-c2ccccn2)n1-c1ccccc1OC` the inhibition was -5.38%.
Compound `O=[N+]([O-])c1cc(Cc2ccccc2)cc(C=Nc2ccc(N3CCOCC3)cc2)c1O` has an inhibition of 23.6%.
For `Oc1c(Br)cc(Cl)cc1C=Nc1ccc(N2CCOCC2)cc1`, the inhibition was 29.3%.
Compound `COc1cccc(C(=O)Nc2ccc(NC(=O)c3ccco3)c(Cl)c2)c1` has an inhibition of -3.2%.
For `Cc1ccc(-c2cc(C(F)(F)F)n3nc(C(=O)Nc4ccon4)cc3n2)cc1C`, the inhibition was 10.8%.
`Cc1nccn1CC(=O)N/N=C/c1cccc(O)c1` gave an inhibition of 2.96%.
With `COc1ccc(/C=N/NC(=O)Cn2ccnc2C)cc1OC` the inhibition was -2.05%.
For `CNC(=O)C(=O)N/N=C/c1ccc(Br)cc1`, the inhibition was 17.2%.
`COc1ccc(NC(=O)COc2ccccc2Cl)cc1S(=O)(=O)N1CCCCC1` was tested, and the inhibition was 11.7%.
With `O=C(CNS(=O)(=O)c1ccccc1Br)OCC(=O)N1CCc2ccccc21` the inhibition was 4.27%.
In the case of `Cc1onc(-c2c(F)cccc2Cl)c1C(=O)N1CCOC12CCCCC2`, the inhibition is reported as -10.5%.
`Nc1ccc(S(=O)(=O)c2ccc(N)cc2)cc1` was tested, and the inhibition was -4.69%.
For `Nc1ccc(S(=O)(=O)c2cccc(N)c2)cc1`, the inhibition was 0.36%.
`COc1ccc(-c2csc3nc(C)nc(N4CCN(C(C)=O)CC4)c23)cc1OC` gave an inhibition of -6.79%.
Work on `COc1cc(S(=O)(=O)NC2CCCCC2)ccc1F` yielded an inhibition of -3.56%.
For `COc1ccc(C2c3c(-c4ccccc4O)n[nH]c3C(=O)N2Cc2ccco2)cc1OC` (stereo not drawn), the inhibition was -4.89%.
`CC(C)[C@@H]1N[C@]2(C(=O)Nc3ccccc32)[C@@H]2C(=O)N(c3cccc(C(F)(F)F)c3)C(=O)[C@@H]21` gave an inhibition of 7.45%.
With `NC(=O)C[C@@H]1N[C@]2(C(=O)Nc3ccccc32)[C@@H]2C(=O)N(C3CCCCC3)C(=O)[C@H]12` the inhibition was 6.65%.
Compound `C=CCNC(=S)N/N=C/c1ccc(N(CC)Cc2ccccc2)cc1` has an inhibition of -8.07%.
`CCOC(=O)c1cc(-c2cccc(C(F)(F)F)c2)nc2nc(SC)[nH]c(=O)c12` was tested, and the inhibition was -8.37%.
For `O=C(Nc1ccnn1C1CCN(Cc2ccc(C#CCCO)cc2)CC1)c1cccc(F)c1`, the inhibition was 4.84%.
Work on `CCS(=O)(=O)Nc1ccc(NC(C)=O)cc1` yielded an inhibition of 10.1%.
In the case of `CNC(=O)CSc1nnc(-c2ccccc2)n1C`, the inhibition is reported as -0.87%.
Compound `CCc1ccc(-c2nc(CN3CCC(C(=O)N4CCN(c5ccccn5)CC4)CC3)c(C)o2)cc1` has an inhibition of -7.35%.
Work on `Cc1oc(-c2cccc(Cl)c2)nc1CN1CCC(C(=O)N2CCN(c3ccccn3)CC2)CC1` yielded an inhibition of 6.2%.
`CCOc1ccc2nc(NC(=O)C3CCCN(S(=O)(=O)c4c(C)noc4C)C3)sc2c1` (stereo not drawn) was tested, and the inhibition was -3.03%.
`Cc1cc(C(c2ccc(O)cc2)c2cc(C)c(O)cc2C)c(C)cc1O` gave an inhibition of 1.89%.
`Cc1cc(NC(=O)c2ccc(Cl)cc2)c(C)cc1O` showed an inhibition of -1.13%.
`CCOC(=O)c1c(S(=O)(=O)NCC2CCN(Cc3cccc(F)c3)CC2)c(C)n(C)c1C` gave an inhibition of -4.42%.
With `O=C(CCN1C(=O)/C(=C/c2ccccc2Cl)SC1=S)NC1=NCCS1` the inhibition was 9.65%.
For `O=C(CCN1C(=O)S/C(=C\c2cccs2)C1=O)NC1=NCCS1`, the inhibition was 25.6%.
`CCC1(c2ccc(F)cc2)NC(=O)N(CC(=O)NCc2ccc(C)cc2)C1=O` (stereo not drawn) showed an inhibition of -8.4%.
For `COc1cccc(C(=O)N2CCN(C(=O)Cc3ccccc3)CC2)c1`, the inhibition was -2.27%.
`CC1=NN(c2ccccc2)C(=O)/C1=C\c1cc(C)n(C)c1C` showed an inhibition of 6.69%.
With `O=C(Cn1cnc2c(nnn2Cc2ccccc2)c1=O)NCc1ccco1` the inhibition was -2%.
For `Cc1ccc(Cn2nnc3c(=O)n(CC(=O)NCc4ccco4)cnc32)cc1`, the inhibition was 16.3%.
In the case of `CC(O)CNc1ccc([N+](=O)[O-])cc1S(=O)(=O)N1CCOCC1` (stereo not drawn), the inhibition is reported as 6.02%.
With `NS(=O)(=O)c1ccc(N/N=C/c2ccc(O)cc2O)c([N+](=O)[O-])c1` the inhibition was -13.8%.
For `NS(=O)(=O)c1ccc(N/N=C/c2ccccc2C(=O)O)c([N+](=O)[O-])c1`, the inhibition was -3.72%.
`O=[N+]([O-])c1ccc(NCCCO)c(S(=O)(=O)N2CCOCC2)c1` showed an inhibition of -0.32%.
Work on `O=C(CCNS(=O)(=O)c1ccc(Br)cc1)N1CCN(c2ccccc2O)CC1` yielded an inhibition of 0.32%.

Reference: PubChem BioAssay AID1117319 (Southern Research Institute, 2015)
